# Measured values as given in the supplement of paper PMC7801607.
# Assays:
# CHO = assay: % viability of CHO cells (MTT); higher = less toxic; details: 48 h
# Procedure, shortened: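 Viability was given as a percentage of untreated cells and measured colorimetrically by the tetrazolium (MTT) assay. Before this, CHO cells at 10^6 cells/well in 200 µL attached overnight, then received fresh medium containing compound at 2 or 20 µM for 48 h.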
# HepG2-A16-CD81 = assay: % inhibition of HepG2 viability (CellTiter-Glo); higher = more toxic; details: 5 µM
# [1] = system: Plasmodium falciparum NF54 stage IV/V gametocytes; assay: % inhibition of gametocyte viability (PrestoBlue); higher = more inhibition; details: 48 h
# Procedure, shortened: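 Values are percent inhibition of gametocyte viability, normalised to vehicle and kill controls in a single run. Stage IV/V NF54 gametocytes (2% gametocytaemia, 5% haematocrit, 100 µL/well) were held with compound at 1 or 5 µM for 48 h at 37 °C, stationary and hypoxic. Viability was read as 612 nm fluorescence on 70 µL of supernatant after a 2 h incubation with 10 µL PrestoBlue.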
# [2] = system: Plasmodium falciparum NF54 asexual blood stage; assay: % inhibition of asexual blood stage proliferation (pLDH); higher = more inhibition; details: 72 h
# Procedure, shortened: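 Using 96-well plates, the screen was run twice on separate occasions with Plasmodium falciparum NF54 ring-stage cultures at 1% haematocrit and 2% parasitaemia. Each culture was exposed to compound at 2 or 20 µM for 72 h at 37 °C under a gas mix of 4% CO2, 3% O2 and 93% N2. After incubation, the parasite lactate dehydrogenase assay was read colorimetrically at 620 nm. From this readout, percent inhibition of asexual proliferation was derived against control wells.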
# [3] = system: Plasmodium falciparum NF54 stage IV/V gametocytes; assay: % inhibition of gametocyte viability (ATP bioluminescence); higher = more inhibition; details: 24 h
# Procedure, shortened: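 Viability of stage IV/V NF54 gametocytes is given as percent inhibition, normalised to control wells in a single run. Gametocytes enriched on density gradients were seeded at 30,000 per well in 96-well plates with compound at 1 or 5 µM and held at 37 °C for 24 h. ATP was then read with the Promega BacTiter Glo bioluminescence system.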
# [4] = system: Plasmodium falciparum NF54 stage IV/V gametocytes; assay: % inhibition of gametocyte viability (luciferase reporter); higher = more inhibition; details: 48 h
# Procedure, shortened: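 Percent inhibition came from luminescence and was normalised to controls in a single run. Gametocytes (stage IV/V, NF54-Pfs16-GFP-Luc line, 2% gametocytaemia, 2% haematocrit) were treated with compound at 1 or 5 µM and incubated for 48 h at 37 °C without agitation under hypoxia. Readings used 30 µL lysate with 30 µL Promega luciferin substrate on a GloMax-Multi+ reader, integrating for 10 s.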
# [5] = system: Plasmodium berghei ANKA liver stage in HepG2-A16-CD81; assay: % inhibition of liver stage parasite viability (luciferase); higher = more inhibition; details: 5 µM; 48 h
# Procedure: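 Single-concentration screen of the MMV Pandemic Response Box. P. falciparum NF54 asexual blood stages: pLDH assay, 72 h at 37 °C, 2 and 20 µM, n=2. Stage IV/V gametocytes (NF54): luciferase reporter (NF54-Pfs16-GFP-Luc, 48 h), ATP bioluminescence (24 h) and PrestoBlue (48 h) at 1 and 5 µM, n=1. P. berghei liver stage (luciferase in HepG2-A16-CD81, 48 h post infection) at 5 µM, n=4. All normalised to DMSO and kill controls as % inhibition.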
# 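For % inhibition of HepG2 viability (CellTiter-Glo) in this document: HepG2-A16-CD81 hepatoma cells plated as in the liver-stage assay but without sporozoites, with DMSO wells as negative and 25 µM puromycin as positive control.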
SMILES,% viability of CHO cells (CHO; 2 µM) [%],% viability of CHO cells (CHO; 20 µM) [%],% inhibition of HepG2 viability (HepG2-A16-CD81) [%],% inhibition of gametocyte viability ([1]; 1 µM) [%],% inhibition of gametocyte viability ([1]; 5 µM) [%],% inhibition of asexual blood stage proliferation ([2]; 2 µM) [%],% inhibition of asexual blood stage proliferation ([2]; 20 µM) [%],% inhibition of gametocyte viability ([3]; 1 µM) [%],% inhibition of gametocyte viability ([3]; 5 µM) [%],% inhibition of gametocyte viability ([4]; 1 µM) [%],% inhibition of gametocyte viability ([4]; 5 µM) [%],% inhibition of liver stage parasite viability [5] [%]
O=C(O)C(Cc1c[nH]c2ccccc12)N1C(=O)c2ccccc2C1=O (stereo not drawn),89.9,92,-0.93,< 0,< 0,33.4,72.4,8.39,< 0,13,22.9,21.1
N=C(N)c1ccc(COc2ccc(Cl)cc2)cc1,103,102,2.38,< 0,11.4,11.1,89.9,0.321,4.27,< 0,< 0,-17.2
CC[C@H](CO)Nc1nc(NCc2ccccc2)c2ncn(C(C)C)c2n1,157,60.7,10.6,< 0,< 0,-11.2,88,1.02,< 0,6.71,< 0,26.6
O=C(O)c1cc(-c2ccc(Br)cc2)nc2ccc(Cl)cc12,96.8,111,3.15,14.7,5.76,7.74,-6.63,< 0,< 0,< 0,< 0,-34.6
CCc1cc(O)c(Oc2cccnc2N)cc1F,64.8,62.9,-0.638,< 0,< 0,8.28,20.8,< 0,< 0,< 0,< 0,18.6
COc1ccc(CNC(=O)C(NS(=O)(=O)c2ccc3nc(C)sc3c2)C(C)C)cc1 (stereo not drawn),105,75.8,3.43,48.7,50.8,81.6,111,< 0,< 0,13.6,< 0,21.7
Oc1ccc2[nH]c(-c3ccccc3)nc2c1,107,93,12.1,10.1,13.2,29.1,62.2,< 0,< 0,< 0,< 0,-35.4
Fc1ccc2c(/C=C/c3nnn[nH]3)c[nH]c2c1,80.4,75,2,4.4,18.3,7.6,10.8,< 0,< 0,< 0,4.42,7.99
Fc1ccc2c(/C=C/c3cccnc3)c[nH]c2c1,107,117,0.955,< 0,6.61,4.51,61.2,< 0,< 0,< 0,< 0,-23.8
O=C(O)c1sccc1S(=O)(=O)n1ccc2cc(Br)ccc21,93.4,97.8,-1.44,12.3,30.7,49.8,84.9,< 0,< 0,< 0,< 0,8.54
CCc1ccccc1OCCN1CCCCCC1,96.9,109,14,15.5,15.2,10.6,87.1,6.82,< 0,< 0,2.04,17.2
NC(=O)c1[nH]c2ccc(S(N)(=O)=O)cc2c1-c1ccccc1,93.5,98.8,8.64,< 0,19.1,16.9,72.7,< 0,< 0,11.7,< 0,21.9
COc1ccc2c(c1OC)C(=O)OC2C1c2c(cc3c(c2OC)OCO3)CCN1C (stereo not drawn),102,-0.468,3.76,< 0,5.61,42.6,68.3,< 0,< 0,2.79,9.42,19
Cc1cc(CCCOc2c(C)cc(-c3noc(C(F)(F)F)n3)cc2C)on1,103,125,7.06,6.7,35.6,44.6,65.2,4.65,5.28,10.6,< 0,-23.2
Cc1cc(CCOc2c(C)cc(-c3nnn(C)n3)cc2C)on1,100,105,-1.96,26.4,21.8,12.7,31,< 0,< 0,4.37,32.2,33.8
COc1ccc(C[C@@H](C)[C@@H](C)Cc2ccc(OC)c(OC)c2)cc1OC,81.9,77.7,5.15,10.5,23.6,13.7,63,< 0,< 0,< 0,< 0,4.88
CCC[C@@H]1C[C@@H](C(=O)N[C@@H]([C@H]2O[C@H](SC)[C@H](O)[C@@H](O)[C@H]2O)[C@H](C)Cl)N(C)C1,89.5,103,5.96,10.3,24.2,72.9,93.2,< 0,1.18,< 0,< 0,92.2
C[C@@H](O)[C@H](N)C(=O)NS(=O)(=O)c1cccc(-c2ccc3[nH]ncc3c2)c1,85.2,96,-0.0475,35.8,19.7,-13.1,32,< 0,< 0,< 0,6.84,31.2
Nc1nc(N)c2c(Sc3ccccc3)cccc2n1,107,100,13.7,< 0,4.25,47.8,77.9,< 0,2.83,< 0,< 0,48.9
